Columns and labels:
[1] = molecular target: Serine/threonine-protein kinase MRCK alpha (Homo sapiens) (UniProt Q5VT25); conditions: at 0.1 µM
[2] = molecular target: Serine/threonine-protein kinase MRCK alpha (Homo sapiens) (UniProt Q5VT25); conditions: at 1 µM
[3] = molecular target: Serine/threonine-protein kinase MRCK beta (Homo sapiens) (UniProt Q9Y5S2); conditions: at 0.1 µM
[4] = molecular target: Serine/threonine-protein kinase MRCK beta (Homo sapiens) (UniProt Q9Y5S2); conditions: at 1 µM
[5] = molecular target: Ribosomal protein S6 kinase alpha-5 (Homo sapiens) (UniProt O75582); conditions: at 0.1 µM
[6] = molecular target: Ribosomal protein S6 kinase alpha-5 (Homo sapiens) (UniProt O75582); conditions: at 1 µM
[7] = molecular target: Ribosomal protein S6 kinase alpha-4 (Homo sapiens) (UniProt O75676); conditions: at 0.1 µM
[8] = molecular target: Ribosomal protein S6 kinase alpha-4 (Homo sapiens) (UniProt O75676); conditions: at 1 µM
[9] = molecular target: Ribosomal protein S6 kinase beta-1 (Homo sapiens) (UniProt P23443); conditions: at 0.1 µM
[10] = molecular target: Ribosomal protein S6 kinase beta-1 (Homo sapiens) (UniProt P23443); conditions: at 1 µM
[11] = molecular target: T1, 3-phosphoinositide-dependent protein kinase 1 (Homo sapiens) (UniProt O15530); conditions: at 0.1 µM;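 also: values are mean inhibition of PDK1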
T1 sequence (whole entry): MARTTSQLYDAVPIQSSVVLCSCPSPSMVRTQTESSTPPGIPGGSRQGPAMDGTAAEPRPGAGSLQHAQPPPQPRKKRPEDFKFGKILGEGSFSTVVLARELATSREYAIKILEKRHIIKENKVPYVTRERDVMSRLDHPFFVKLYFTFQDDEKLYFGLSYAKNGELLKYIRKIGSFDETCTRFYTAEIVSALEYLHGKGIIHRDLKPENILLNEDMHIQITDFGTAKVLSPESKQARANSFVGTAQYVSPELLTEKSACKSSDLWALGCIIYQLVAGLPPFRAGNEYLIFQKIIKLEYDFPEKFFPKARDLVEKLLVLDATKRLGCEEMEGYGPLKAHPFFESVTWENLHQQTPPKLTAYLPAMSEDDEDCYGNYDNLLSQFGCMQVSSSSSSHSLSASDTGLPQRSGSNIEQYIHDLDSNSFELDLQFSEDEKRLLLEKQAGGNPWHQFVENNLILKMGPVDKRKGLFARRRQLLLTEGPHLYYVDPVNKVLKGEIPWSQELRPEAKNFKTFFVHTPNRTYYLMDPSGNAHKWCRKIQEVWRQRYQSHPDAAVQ

[12] = molecular target: cAMP-dependent protein kinase catalytic subunit alpha (Homo sapiens) (UniProt P17612); conditions: at 0.1 µM
[13] = molecular target: cAMP-dependent protein kinase catalytic subunit alpha (Homo sapiens) (UniProt P17612); conditions: at 1 µM
[14] = molecular target: Protein kinase C alpha type (Homo sapiens) (UniProt P17252); conditions: at 0.1 µM
[15] = molecular target: Protein kinase C alpha type (Homo sapiens) (UniProt P17252); conditions: at 1 µM
[16] = molecular target: Protein kinase C beta type (Homo sapiens) (UniProt P05771); conditions: at 0.1 µM
[17] = molecular target: Protein kinase C beta type (Homo sapiens) (UniProt P05771); conditions: at 1 µM
[18] = molecular target: Protein kinase C eta type (Homo sapiens) (UniProt P24723); conditions: at 0.1 µM
[19] = molecular target: Protein kinase C eta type (Homo sapiens) (UniProt P24723); conditions: at 1 µM
[20] = molecular target: Protein kinase C gamma type (Homo sapiens) (UniProt P05129); conditions: at 0.1 µM;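 also: values are mean percent inhibition of PKC gamma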

Chain of Ribosomal protein S6 kinase beta-1 (Homo sapiens) (P23443 whole entry, looked up): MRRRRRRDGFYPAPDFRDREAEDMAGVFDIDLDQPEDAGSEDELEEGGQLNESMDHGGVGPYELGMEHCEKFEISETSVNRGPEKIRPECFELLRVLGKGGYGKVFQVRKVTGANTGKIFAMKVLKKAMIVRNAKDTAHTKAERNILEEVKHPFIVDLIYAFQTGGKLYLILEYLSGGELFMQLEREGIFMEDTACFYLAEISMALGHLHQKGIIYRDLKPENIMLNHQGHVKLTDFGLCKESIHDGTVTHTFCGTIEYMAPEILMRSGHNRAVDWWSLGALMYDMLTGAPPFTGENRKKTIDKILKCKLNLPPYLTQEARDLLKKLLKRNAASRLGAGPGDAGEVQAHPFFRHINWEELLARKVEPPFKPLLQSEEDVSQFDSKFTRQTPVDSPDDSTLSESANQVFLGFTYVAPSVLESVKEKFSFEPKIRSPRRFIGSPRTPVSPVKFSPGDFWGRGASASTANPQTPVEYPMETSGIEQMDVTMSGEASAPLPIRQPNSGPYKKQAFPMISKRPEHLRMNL
Chain of Serine/threonine-protein kinase MRCK beta (Homo sapiens) (Q9Y5S2 whole entry): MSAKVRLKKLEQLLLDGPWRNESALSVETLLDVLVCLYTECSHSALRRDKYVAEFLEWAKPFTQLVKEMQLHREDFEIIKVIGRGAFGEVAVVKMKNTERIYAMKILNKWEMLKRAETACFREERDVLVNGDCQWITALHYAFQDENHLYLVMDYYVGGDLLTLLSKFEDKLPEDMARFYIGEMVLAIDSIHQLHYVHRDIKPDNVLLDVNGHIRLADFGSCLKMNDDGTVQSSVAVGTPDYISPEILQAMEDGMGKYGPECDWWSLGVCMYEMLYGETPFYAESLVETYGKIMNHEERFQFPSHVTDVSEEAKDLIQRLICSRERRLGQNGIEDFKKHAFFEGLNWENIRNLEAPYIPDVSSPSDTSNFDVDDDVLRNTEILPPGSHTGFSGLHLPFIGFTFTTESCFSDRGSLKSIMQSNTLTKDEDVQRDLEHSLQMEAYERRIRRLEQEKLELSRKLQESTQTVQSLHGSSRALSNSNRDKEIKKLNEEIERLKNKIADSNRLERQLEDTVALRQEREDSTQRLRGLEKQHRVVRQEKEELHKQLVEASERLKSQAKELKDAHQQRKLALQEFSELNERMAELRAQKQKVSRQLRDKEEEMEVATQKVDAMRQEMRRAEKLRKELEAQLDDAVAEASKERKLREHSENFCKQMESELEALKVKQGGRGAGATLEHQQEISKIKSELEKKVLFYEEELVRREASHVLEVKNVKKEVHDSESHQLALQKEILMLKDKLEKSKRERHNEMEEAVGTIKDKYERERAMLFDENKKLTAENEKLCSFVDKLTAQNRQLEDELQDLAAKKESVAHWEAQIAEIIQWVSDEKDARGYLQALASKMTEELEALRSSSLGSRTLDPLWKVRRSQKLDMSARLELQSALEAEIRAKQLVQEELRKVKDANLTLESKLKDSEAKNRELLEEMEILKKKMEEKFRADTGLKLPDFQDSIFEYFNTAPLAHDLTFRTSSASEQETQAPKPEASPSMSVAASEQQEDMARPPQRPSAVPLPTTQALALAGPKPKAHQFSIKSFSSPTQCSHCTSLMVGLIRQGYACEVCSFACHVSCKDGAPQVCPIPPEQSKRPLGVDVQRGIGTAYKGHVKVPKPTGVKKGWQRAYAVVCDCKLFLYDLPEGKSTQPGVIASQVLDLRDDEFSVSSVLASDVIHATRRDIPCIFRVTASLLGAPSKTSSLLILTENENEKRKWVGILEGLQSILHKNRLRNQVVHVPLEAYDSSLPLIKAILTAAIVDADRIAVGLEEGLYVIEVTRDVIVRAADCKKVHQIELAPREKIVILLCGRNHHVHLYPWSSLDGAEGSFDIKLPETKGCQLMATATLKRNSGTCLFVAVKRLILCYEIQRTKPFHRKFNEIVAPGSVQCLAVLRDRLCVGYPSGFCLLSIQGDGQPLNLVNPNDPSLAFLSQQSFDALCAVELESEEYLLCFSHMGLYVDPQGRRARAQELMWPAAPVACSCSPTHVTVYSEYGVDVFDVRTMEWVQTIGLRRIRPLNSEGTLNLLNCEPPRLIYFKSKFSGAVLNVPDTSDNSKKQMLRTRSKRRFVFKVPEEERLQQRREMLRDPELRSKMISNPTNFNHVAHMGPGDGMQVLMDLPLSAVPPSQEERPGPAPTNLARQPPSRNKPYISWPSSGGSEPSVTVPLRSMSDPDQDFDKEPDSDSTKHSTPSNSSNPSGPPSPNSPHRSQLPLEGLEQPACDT
Chain of Ribosomal protein S6 kinase alpha-4 (Homo sapiens) (O75676 whole entry, looked up): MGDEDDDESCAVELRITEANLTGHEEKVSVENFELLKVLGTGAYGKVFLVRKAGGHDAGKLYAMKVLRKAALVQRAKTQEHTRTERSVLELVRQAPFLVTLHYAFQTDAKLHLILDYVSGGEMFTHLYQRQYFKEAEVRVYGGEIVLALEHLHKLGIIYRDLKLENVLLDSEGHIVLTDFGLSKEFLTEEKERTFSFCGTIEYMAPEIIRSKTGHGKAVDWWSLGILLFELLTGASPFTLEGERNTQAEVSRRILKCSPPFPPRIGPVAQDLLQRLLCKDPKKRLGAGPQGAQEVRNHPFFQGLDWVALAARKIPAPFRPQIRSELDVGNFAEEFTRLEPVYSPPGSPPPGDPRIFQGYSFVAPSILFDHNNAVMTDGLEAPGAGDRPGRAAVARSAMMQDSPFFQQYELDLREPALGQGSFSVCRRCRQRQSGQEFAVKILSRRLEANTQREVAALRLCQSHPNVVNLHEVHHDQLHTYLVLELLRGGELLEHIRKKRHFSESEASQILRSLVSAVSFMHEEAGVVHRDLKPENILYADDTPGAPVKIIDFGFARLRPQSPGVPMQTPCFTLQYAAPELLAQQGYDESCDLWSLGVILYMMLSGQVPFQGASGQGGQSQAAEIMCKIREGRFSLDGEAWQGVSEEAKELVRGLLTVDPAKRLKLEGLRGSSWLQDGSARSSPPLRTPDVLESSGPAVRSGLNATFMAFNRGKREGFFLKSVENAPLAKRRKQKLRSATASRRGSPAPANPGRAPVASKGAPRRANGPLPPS
Chain of Protein kinase C beta type (Homo sapiens) (P05771 2-671 limits assumed): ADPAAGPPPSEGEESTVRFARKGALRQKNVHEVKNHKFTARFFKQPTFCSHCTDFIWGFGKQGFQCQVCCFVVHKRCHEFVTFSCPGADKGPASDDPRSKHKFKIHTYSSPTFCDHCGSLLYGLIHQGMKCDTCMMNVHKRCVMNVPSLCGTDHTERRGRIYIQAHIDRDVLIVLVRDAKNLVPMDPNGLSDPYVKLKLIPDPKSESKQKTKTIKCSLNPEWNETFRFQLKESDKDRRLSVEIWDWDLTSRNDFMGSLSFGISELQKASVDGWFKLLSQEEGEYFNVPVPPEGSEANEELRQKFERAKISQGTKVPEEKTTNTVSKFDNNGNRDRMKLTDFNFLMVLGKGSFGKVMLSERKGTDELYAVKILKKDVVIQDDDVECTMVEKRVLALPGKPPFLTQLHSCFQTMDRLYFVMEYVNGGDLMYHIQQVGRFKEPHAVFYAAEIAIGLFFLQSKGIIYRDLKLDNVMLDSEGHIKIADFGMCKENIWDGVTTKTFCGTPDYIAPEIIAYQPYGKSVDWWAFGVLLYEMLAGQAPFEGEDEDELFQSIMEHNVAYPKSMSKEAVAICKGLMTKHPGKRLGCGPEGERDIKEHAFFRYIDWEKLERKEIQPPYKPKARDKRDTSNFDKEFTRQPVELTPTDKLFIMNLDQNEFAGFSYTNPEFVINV

| Structure (SMILES) | inhibition [1] | inhibition [2] | inhibition [3] | inhibition [4] | inhibition [5] | inhibition [6] | inhibition [7] | inhibition [8] | inhibition [9] | inhibition [10] | inhibition [11] | inhibition [12] | inhibition [13] | inhibition [14] | inhibition [15] | inhibition [16] | inhibition [17] | inhibition [18] | inhibition [19] | inhibition [20] |
| --- | --- | --- | --- | --- | --- | --- | --- | --- | --- | --- | --- | --- | --- | --- | --- | --- | --- | --- | --- | --- |
| NS(=O)(=O)c1ccc(N/N=C2\C(=O)Nc3ccc(-c4cnco4)cc32)cc1 | 0.37% | 8.38% | 0.26% | 6.65% | -1.59% | -0.36% | 0.74% | 3.26% | 0.79% | 6.58% | 2.95% | -3.28% | -2.27% | -4.06% | -1.84% | 1.26% | 0.36% | 3.38% | 1.24% | -1.13% |
| NC(=O)c1cc(-c2ccncc2)cc(-c2ccccc2)c1N | 0.84% | -0.04% | 1.07% | 2.4% | -1.53% | 0.93% | 2.32% | 3.43% | 3.54% | 2.1% | 2.16% | 2.43% | 6.13% | 1.21% | 4.38% | 1.43% | 1.87% | 5.05% | 7.89% | -0.73% |
| C[C@@H](Oc1cc(-n2cnc3ccc(OCC4CCN(C)CC4)cc32)sc1C(N)=O)c1ccccc1Cl | 3.98% | 9.1% | 1.18% | 1.35% | 4.97% | 7.75% | 3.23% | 7.58% | 2.88% | 6.79% | 2.77% | 3.4% | -1.07% | 1.11% | 5.2% | 1.4% | 3.67% | 5.52% | 5.34% | 3.17% |
| CN(c1ccc(NC(=O)Nc2c(Cl)cccc2Cl)cc1)c1ccnc(Nc2cccc(CS(C)(=O)=O)c2)n1 | 1.56% | 2.97% | 0.43% | 0.92% | 2.92% | 4.25% | 2.24% | 4.1% | -1.3% | 2.4% | 9.04% | 2.36% | 3.01% | 1.14% | 2.02% | 0.67% | 1.35% | 1.33% | 3.8% | 3.61% |
| CN(C)CCCNc1nccc(-c2c(-c3ccc(F)cc3)nn3cc(C(F)(F)F)ccc23)n1 | 0.46% | 1.03% | 0.48% | 1.09% | 1.3% | 2.69% | 1.95% | 4.5% | 2.93% | 3.55% | 2.53% | -2.76% | -2.98% | -2.9% | -2.14% | 2.22% | 0.97% | 6.55% | 0.14% | 1.19% |
| NC(=O)c1ccc(Oc2nccc(-c3c(-c4ccc(F)cc4)ncn3C3CCNCC3)n2)cc1 | 5.74% | 5.95% | 1.2% | 2.3% | -2.57% | -1.95% | 3.42% | 5.79% | 3.21% | 5.34% | 1.43% | 8.89% | 43% | 1.16% | 2.25% | 1.04% | 5.96% | 5.08% | 5.97% | 2.56% |
| COc1ccc2cc(-c3c(-c4ccncc4)nc(-c4ccc(S(C)(=O)=O)cc4C)n3C)ccc2c1 | 0.29% | 1.6% | 2.15% | 1.98% | 3.82% | 5.44% | 7.21% | 9.9% | 1.75% | 3.34% | 0.71% | 8.44% | 29.8% | 1.11% | 6.73% | 2.3% | 14.5% | 7.27% | 7.65% | 2.09% |
| COC(=O)Nc1nc2ccc(Sc3ccc(NC(=O)Nc4cc(C(F)(F)F)ccc4F)cc3)cc2[nH]1 | 0.78% | 0.4% | -0.23% | -1% | 1.97% | 2.08% | 0.7% | 0.37% | 78.2% | 7.6% | 1.38% | -0.04% | 2.01% | 0.22% | 0.15% | 0.84% | 0.31% | -1.46% | 0.54% | 2.88% |
| CCC(=O)Nc1ccc(C)c(-c2ccc(C(=O)NCC3CC3)cc2)c1 | 0% | 1.8% | -0.7% | 0.23% | 0.17% | -0.98% | 1.96% | 2.63% | 0.91% | 1.77% | 2.1% | 2.1% | 1.49% | -0.25% | 0.8% | 0.07% | -0.89% | 5.65% | 3.46% | 0.1% |
| O=C1Nc2ccccc2/C1=C/Nc1ccc(-n2cncn2)cc1 | 0.72% | 3.59% | 0.37% | 1.08% | 5.48% | 8.54% | 3.95% | 13.4% | 2.05% | 9.06% | 2.38% | 1.48% | 4.31% | 0.43% | 1.82% | 0.83% | 2.25% | 8.55% | 5.57% | 0.54% |
| COc1ccc2ncn(-c3cc(O[C@H](C)c4ccccc4Cl)c(C(N)=O)s3)c2c1 | -0.38% | 1.13% | 0.7% | 3.24% | 2.21% | 1.33% | 3.9% | 2.99% | 0.38% | 2.8% | 0.22% | -1.47% | -1% | -2.81% | -1.38% | 1.09% | 2.58% | 5.09% | 3.95% | 0.98% |
| C/C(Nc1ccc(S(N)(=O)=O)cc1)=C1/C(=O)Nc2ccccc21 | -0.23% | 0.16% | 0.47% | 3.4% | 0% | 8.47% | 1.38% | 17.7% | -1.96% | 2.17% | 6.52% | -1.19% | 2.61% | 0.02% | 0.38% | -0.26% | 1.85% | -1.23% | -1.17% | -3.82% |
| Fc1ccc(-c2ncn(CCCN3CCOCC3)c2-c2ccncc2)cc1 | 1.19% | 1.33% | 0.96% | 2.08% | 0.01% | -0.79% | 0.3% | 0.33% | 0.29% | -0.43% | -0.98% | 0.23% | 1.67% | 1.44% | 1.07% | -0.46% | -0.8% | -2.71% | -1.13% | -1.84% |
| Fc1ccc(-c2ncn(C3CCNCC3)c2-c2ccnc(Oc3ccc(F)c(F)c3)n2)cc1 | -3.08% | -2.58% | -0.68% | -0.35% | 0.54% | -0.7% | 3.37% | 4.69% | 0.73% | 0.63% | 0.57% | -0.98% | 9.25% | -3.02% | -0.82% | -0.22% | 3.21% | 3.45% | 5.62% | 1.57% |
| O=C(Nc1n[nH]c2cc(-c3ccccc3)ccc12)C1CC1 | 0.05% | -1.04% | 0.91% | 0.02% | 5.17% | 5.56% | 2.14% | 1.76% | 0.9% | 1.27% | 1.51% | 1.89% | 2.35% | 0.99% | 1.87% | -0.78% | 4.47% | 2.72% | 2.77% | 1.69% |
| CS(=O)(=O)CCNCc1cc(-c2cc3c(Nc4ccc(OCc5cccc(F)c5)c(Cl)c4)ncnc3s2)cs1 | 2.36% | 5.45% | -0.63% | 2.8% | 2.17% | 1.79% | 3.41% | 4.94% | 2.17% | 4.75% | 2.06% | 1.96% | 1.98% | 0.73% | 1.44% | 0.43% | 1.19% | 5.83% | 7.05% | 2.95% |
| COc1cc2ncn(-c3cc(OCc4ccccc4C(F)(F)F)c(C(C)=O)s3)c2cc1OC | -2.12% | 1.84% | 0.33% | 0.86% | 1.02% | -0.03% | 1.45% | 3.01% | 0.79% | 0.12% | 0.15% | 1.04% | 1.7% | -0.12% | 0.82% | 1.02% | 0.44% | 3.8% | 3.47% | -0.98% |
| NC(=O)Cc1ccccc1Oc1nccc(-c2c(-c3ccc(F)cc3)ncn2C2CCNCC2)n1 | 0.16% | -0.52% | -0.05% | 1.05% | 2.22% | 1.53% | -1.39% | 1.64% | 0.73% | 1.27% | 1.03% | 1.37% | 0.93% | 0.35% | 1.51% | -0.44% | 3.18% | 3.28% | 0.22% | 4.12% |
| O=C(Nc1n[nH]c2nc(-c3ccco3)ccc12)C1CC1 | -0.04% | -0.15% | 0.63% | 3.54% | 6.97% | 8.4% | 1.68% | 3.29% | 1.44% | 2.43% | 2.58% | 1.78% | 4.07% | -0.2% | 0.41% | -0.22% | -1.09% | -0.3% | 1.42% | -0.6% |
| CNC(=O)c1cncc(/C=C/c2c(C)cccc2C)c1 | 1.09% | 4.17% | -0.27% | -0.99% | -1.22% | -0.95% | 1.35% | 1.5% | 2.04% | 0.86% | 2.19% | -2.91% | -3.45% | -2.57% | -1.89% | 1.56% | -0.29% | 3.75% | 1.62% | -0.51% |
| Cc1ccc(C(=O)NC2CCC2)cc1-c1ccc(C(=O)NCC2CC2)cc1 | 0.19% | 0.56% | 0.73% | 0.97% | 2.7% | 2.99% | 1.75% | 3.11% | 1.12% | 0.01% | 1.97% | 1.15% | 1.14% | 0.19% | -0.23% | 0.31% | 1.48% | 7.1% | 2.68% | 0.43% |
